Laboratory results from PubChem BioAssay AID1345085 (National Center for Advancing Translational Sciences (NCATS), 2018).
Records with an inconclusive call do not appear. Values without a mark were called inactive. Activity calls are given as the source filed them. Calls follow the shape of the dose curve; as a rule, active = well fitted cell-killing curve with a large enough effect; inconclusive = small, poorly fitted or top-dose-only effect, or effect the other way; inactive = no such curve, though single readings can be large or run the other way.
% is scaled to controls: 0 for no effect and ±100 for the full control effect; potency is read from the fitted curve at half-maximal effect.
Also: nearly all actives have a fitted effect of over 55% in size.

Each compound was assayed on Jar (assay: Confirmatory qHTS for gynecologic anti-cancer compounds from libraries of approved drugs and bioactive compounds). Settings: gynecologic cancer cell panel viability, ATPlite luminescence, 48 h; series mostly up to 57.6 µM.
In short: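 Cells (1,000/well) were plated, left 16 h at 37 C/5% CO2, then given compound at 11 concentrations (1:3) from 57.5 uM to 0.977 nM for 48 h. ATPlite luminescence after 15 min at room temperature gave IC50 values.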
CC[C@@]1(O)C(=O)OCc2c1cc1n(c2=O)Cc2c-1nc1ccccc1c2/C=N/OC(C)(C)C was tested, and the Potency was 0.968 µM (active). For CNC(=O)c1ccccc1Nc1nc(Nc2ccc(N3CCOCC3)cc2OC)ncc1Cl, the Potency was 19.3 µM (active). With CNCc1ccc(-c2[nH]c3cc(F)cc4c3c2CCNC4=O)cc1 the Potency was “inactive”. For O=C(CCCCCCNC(=O)c1cnc(N(c2ccccc2)c2ccccc2)nc1)NO, the Potency was 8.63 µM (active). For NC(=O)c1ccc2nc(-c3ccc(Oc4ccc(Cl)cc4)cc3)[nH]c2c1, the Potency was 24.3 µM (active). For Cc1cc(C2CCCCC2)n(O)c(=O)c1, the Potency was 8.86 µM (active). With Cc1cc(C(C)Nc2ccccc2C(=O)O)c2nc(N3CCOCC3)cc(=O)n2c1 (centres undefined) the Potency was 0.968 µM (active). COc1ccc(-c2nc3ccc(C4=NNC(=O)CC4C)cc3[nH]2)cc1 (centres undefined) was tested, and the Potency was 21.7 µM (active). With FC(F)(F)c1ccc(/C=C/c2nc(COc3ccc(CCCCn4ccnn4)cc3)co2)cc1 the Potency was 0.0172 µM (active). OC[C@H]1O[C@@H](n2cnc3c(=S)nc[nH]c32)[C@H](O)[C@@H]1O was tested, and the Potency was 12.2 µM (active). O=c1[nH]c(=O)n([C@H]2C[C@H](O)[C@@H](CO)O2)cc1Br was tested, and the Potency was “inactive”. In the case of Cc1ccc(C(N)=O)cc1Nc1nccc(-c2cn(C(C)C)c3cnccc23)n1, the Potency is reported as 6.85 µM (active). C[C@]12CCC(=O)C=C1CC[C@@H]1[C@@H]2[C@@H](O)C[C@@]2(C)[C@H]1CC[C@]2(O)C(=O)CO was tested, and the Potency was “inactive”. With O=C(c1ccc(/C=C/c2n[nH]c3ccccc23)cc1)N1CCNCC1 the Potency was 30.6 µM (active). NC(=O)Nc1cc(-c2cccc(F)c2)sc1C(=O)NC1CCCNC1 (centres undefined) was tested, and the Potency was 1.22 µM (active). CCN(CC)CCCC(C)Nc1ccnc2cc(Cl)ccc12 (centres undefined) was tested, and the Potency was “inactive”. In the case of CCCCN(CCCC)C(=O)CN1C[C@H](c2ccc3c(c2)OCO3)[C@@H](C(=O)O)[C@@H]1c1ccc(OC)cc1, the Potency is reported as “inactive”. NC(=O)c1cccc2cn(-c3ccc([C@@H]4CCCNC4)cc3)nc12 was tested, and the Potency was “inactive”. With CCN(CC)CCCC(C)Nc1c2ccc(Cl)cc2nc2ccc(OC)cc12 (centres undefined) the Potency was “inactive”. In the case of CC[C@H](Nc1ncnc2nc[nH]c12)c1nc2cccc(F)c2c(=O)n1-c1ccccc1, the activity change, negative = viability loss is reported as -10.1% [at 10.7 µM]. For CCCc1nn(C)c2c(=O)[nH]c(-c3cc(S(=O)(=O)N4CCN(C)CC4)ccc3OCC)nc12, the Potency was “inactive”. For CC(C)Oc1ccc(C(=O)NC(CNC(=O)CN(C)C)Cc2ccc(-c3cn4cccc(C(C)O)c4n3)cc2)cc1Cl (centres undefined), the Potency was 0.172 µM (active). For Cc1cnc(Nc2ccc(CN3CCOCC3)cc2)nc1Nc1cccc(S(=O)(=O)NC(C)(C)C)c1, the Potency was 9.68 µM (active). With COc1ccc(-c2ccc3c(N4CCOCC4C)nc(N4CCOCC4C)nc3n2)cc1CO (centres undefined) the Potency was “inactive”.
